In all, about 310,000 compounds went through this assay and about 2,200 (0.71%) showed an effect of 50% or more. The effect is printed as a negative number. The full list was thinned out, with strong results kept by preference.
Target: human ether-à-go-go-related gene (hERG) potassium channel (human, UniProt Q12809)
Test: primary screen, population patch clamp on CHO cells stably expressing hERG; higher = less effect of the substance

Chain of human ether-à-go-go-related gene (hERG) potassium channel (Q12809 whole entry, looked up): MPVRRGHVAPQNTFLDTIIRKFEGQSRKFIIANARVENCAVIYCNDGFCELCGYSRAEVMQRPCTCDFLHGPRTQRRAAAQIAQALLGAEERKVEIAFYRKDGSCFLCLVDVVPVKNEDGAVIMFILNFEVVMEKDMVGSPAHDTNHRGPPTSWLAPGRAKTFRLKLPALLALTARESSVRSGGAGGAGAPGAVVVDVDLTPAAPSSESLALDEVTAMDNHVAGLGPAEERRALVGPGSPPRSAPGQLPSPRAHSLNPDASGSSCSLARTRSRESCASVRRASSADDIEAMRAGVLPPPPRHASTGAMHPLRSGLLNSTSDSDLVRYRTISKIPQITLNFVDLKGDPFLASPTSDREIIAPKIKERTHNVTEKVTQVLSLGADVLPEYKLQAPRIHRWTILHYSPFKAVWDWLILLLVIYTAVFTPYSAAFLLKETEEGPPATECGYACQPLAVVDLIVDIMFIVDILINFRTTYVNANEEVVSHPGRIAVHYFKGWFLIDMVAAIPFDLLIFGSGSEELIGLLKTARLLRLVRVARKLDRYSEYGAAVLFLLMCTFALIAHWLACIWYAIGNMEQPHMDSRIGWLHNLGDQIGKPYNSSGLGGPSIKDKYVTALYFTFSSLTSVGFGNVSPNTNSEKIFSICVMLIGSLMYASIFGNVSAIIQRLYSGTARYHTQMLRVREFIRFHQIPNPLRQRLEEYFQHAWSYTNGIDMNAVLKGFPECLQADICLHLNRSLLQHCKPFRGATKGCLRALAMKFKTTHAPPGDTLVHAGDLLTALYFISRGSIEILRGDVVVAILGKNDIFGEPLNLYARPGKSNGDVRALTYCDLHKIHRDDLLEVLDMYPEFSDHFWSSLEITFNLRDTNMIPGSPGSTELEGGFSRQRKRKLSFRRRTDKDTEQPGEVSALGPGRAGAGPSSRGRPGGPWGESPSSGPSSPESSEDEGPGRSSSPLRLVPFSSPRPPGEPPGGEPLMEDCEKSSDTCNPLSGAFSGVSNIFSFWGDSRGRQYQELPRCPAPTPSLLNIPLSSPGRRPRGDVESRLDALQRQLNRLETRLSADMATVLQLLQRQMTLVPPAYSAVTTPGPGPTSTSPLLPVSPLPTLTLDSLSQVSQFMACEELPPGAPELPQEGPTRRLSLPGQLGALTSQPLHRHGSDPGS

Row | Structure (SMILES) | hERG current change (%, negative = inhibition) at 1uM [%]
1 | CCOc1ccccc1CN1CCN(Cc2cccc3c2OCO3)CC1CCO (centres unmarked) | -2.66
2 | Cc1ccccc1OCC(=O)N1CCC2(CC1)CC(=O)c1ccccc1O2 | -10.3
3 | O=C(Nc1ccc(Cl)cc1)Nc1nnc(Cc2ccc([N+](=O)[O-])cc2)s1 | 13.9
4 | CCOc1cccc(CN2CCC(n3nccc3NC(=O)c3ccc4c(c3)OCO4)CC2)c1 | -1.26
5 | CCOC(=O)C1(CCc2ccccc2)CCN(Cc2cnc(N(C)C)s2)CC1 | -86.4
6 | Cn1c(SCC(=O)NC2CCS(=O)(=O)C2)nnc1-c1ccco1 (centres unmarked) | 10.3
7 | CC1CN(CC(O)COC(c2ccc(Cl)cc2)c2ccc(Cl)cc2)CC(C)O1.Cl (centres unmarked) | -2.64
8 | O=C(C1CCCCC1)N1CCN(c2ccnc3cc(Cl)ccc23)CC1 | -27.1
9 | O=C(c1cccn2c(=O)c3ccccc3nc12)N1CCN(Cc2ccc3c(c2)OCO3)CC1 | -54.4
10 | Cc1ccc(-c2nnn(CC(=O)NCCC3=CCCCC3)n2)cc1 | 18.4
11 | COc1ccc(CCNC(=O)C2CCN(Cc3nc(-c4ccccc4F)oc3C)CC2)cc1OC | -17.3
12 | N#Cc1ccc(CN2CCN(C(=O)c3ccc(S(=O)(=O)N4CCCCCC4)cc3)CC2)cc1 | -5.24
13 | CC(NC(=O)CSCc1ccc(Br)cc1)c1ccccc1 (centres unmarked) | 9.08
14 | O=C(Nc1nc2ccccc2n1CCN1CCCCC1)c1ccco1 | -37.4
15 | COc1ccc(-n2c(O)c(/C=C3\C=Nc4ccc(Br)cc43)c(=O)[nH]c2=O)cc1 | 12
16 | CC(=O)c1c(C)[nH]c(C(=O)OCc2ccc(F)cc2Cl)c1C | 10.6
17 | N#Cc1ccc(C(=O)Nc2nc(-c3cccs3)c(C(=O)C(F)(F)F)s2)cc1 | -18.6
18 | COc1cccc(NC(=O)CSc2nc3c(sc4ccccc43)c(=O)n2CCCN2CCCC2)c1 | -3.14
19 | CCOC(=O)c1sc(NC(=O)CCN2CCCCCC2)c(C(=O)OCC)c1C | 10.6
20 | C/C(=N/NC(=O)c1ccc(Br)o1)c1ccc(C)o1 | 0.861
21 | CCCCCCCN1C(Nc2ccccc2)=NC[C@@H]1C | -55.2
22 | COc1ccc(C)cc1S(=O)(=O)N(C)CC(=O)N1CCC(C(N)=O)CC1 | 9.99
23 | COc1cc(Br)c(C(=O)c2nccc3cc(OC)c(OC)cc23)cc1OC | 10.6
24 | CO/N=C/c1ccc(N2CCN(C(=O)c3ccc(F)cc3)CC2)c([N+](=O)[O-])c1 | -78.1
25 | Cc1ccc(CN2CCN(Cc3cccc4nccnc34)CC2CCO)cc1 (centres unmarked) | -53.3
26 | O=[N+]([O-])c1ccc(CN2CCOCCOCCOCC2)cc1 | -20.5
27 | O=C(NNS(=O)(=O)c1ccc(F)cc1)C1CC(c2cccnc2)=NO1 (centres unmarked) | 14.8

Row | Structure (SMILES) | hERG current change (%, negative = inhibition) at 1uM [%]
28 | Cc1ccc(C(=O)c2c3ccc(C(F)(F)F)cc3[n+]([O-])n2CCC[NH3+])cc1.O=C([O-])C(F)(F)F | -64.4
29 | COc1ccc([N+](=O)[O-])cc1N(CC(O)CN1CCCCC1)S(=O)(=O)c1ccccc1 (centres unmarked) | 2.16
30 | O=C(NCCN1CCOCC1)c1cc2c(=O)n3ccccc3nc2n1Cc1ccccc1 | 8.53
31 | CC1CCCCN1CC(O)COc1ccc(OCC(O)CN2CCCCC2C)cc1 (centres unmarked) | 13.5
32 | O=C1N(Cc2cccnc2)C[C@@H]2C[C@@H](c3cccc(OC4CCCC4)c3)N3CCC[C@@]123 | -53.3
33 | CCOCCCn1c(SC(C(=O)Nc2cc(C)ccc2C)c2ccccc2)nnc1-c1ccc(Cl)cc1 (centres unmarked) | 13.5
34 | O=C(Cn1ccc([N+](=O)[O-])n1)N1CCCCCC1 | 13.1
35 | O=C(NCc1ccccc1Cl)C1CCN(S(=O)(=O)c2ccc(-n3cnnn3)cc2)CC1 | -3.01
36 | C/C(=N\NC(=O)c1ccccc1)c1ccc(-n2ccnc2)cc1 | 8.54
37 | Cc1ccc(OCC(=O)NC(=S)Nc2ccc(Br)c(C)n2)cc1 | 5.89
38 | O=C1CC(N2CCN(C3CCc4ccccc4C3)CC2)C(=O)N1c1ccccc1 (centres unmarked) | -42.7
39 | COc1ccc(/C=C/c2cc(-c3ccc(C)cc3)o[n+]2C)cc1.F[B-](F)(F)F | -76.5
40 | CSC(=NC#N)N1CCN(c2ccccc2)CC1 | 6.71
41 | CC(=O)c1ccc(NC(=O)CN2CCC(C(=O)c3ccc(F)cc3)CC2)cc1 | 6.3
42 | CSCCC(NC(=O)c1ccccc1)C(=O)NC1CCCC1 (centres unmarked) | 4.81
43 | O=C(Nc1ccnn1C1CCN(CCCc2ccccc2)CC1)c1ccccc1 | -70.9
44 | Cc1ccc(S(=O)(=O)N2CCN(c3ccnc4cc(Cl)ccc34)CC2)cc1C | 21.6
45 | Cc1ccc(S(=O)(=O)NCC2CCC(C(=O)NCCCN3CCCC3=O)CC2)cc1 (centres unmarked) | 11.2
46 | Cc1nonc1C1CCCN1C(=O)c1cc(COc2ccc(F)cc2Cl)on1 (centres unmarked) | 8.74
47 | COCCNC(=O)c1cccc(OC2CCN(Cc3ccc(C(=O)OC)cc3)CC2)c1 | 6.44
48 | COc1ccc(N2CCN(C(=O)c3nc4nc(C)cc(C)n4n3)CC2)cc1 | 7.39
49 | O=C(Nc1ccc(F)cc1)C1CCN(C(=O)c2ccc([N+](=O)[O-])cc2)CC1 | 11.5
50 | O=C(N/C(=C\c1ccco1)C(=O)N1CCOCC1)c1ccc([N+](=O)[O-])cc1 | -55.9
51 | CCOC(=O)c1c(C)[nH]c(C(=O)O)c1C | 11.5
52 | O=C(NCCCn1ccnc1)c1ccc(N2CCCCC2)c([N+](=O)[O-])c1 | -54.1
53 | Cc1ccc(-c2cc(C(=O)Nc3ccc(S(=O)(=O)Nc4onc(C)c4C)cc3)[nH]n2)c(O)c1 | -1.84
54 | N#C/C(=C1\CCCN1)c1ccc2ccccc2n1 | 8.93

Row | Structure (SMILES) | hERG current change (%, negative = inhibition) at 1uM [%]
55 | O=C(c1cc2nc(-c3ccco3)cc(C(F)(F)F)n2n1)N1CCCc2ccccc21 | 16.9
56 | Cc1cccn2c(=O)c3cc(C(=O)NCC4CCCO4)c(=N)n(C4CCCCC4)c3nc12 (centres unmarked) | -83.7
57 | CN(Cc1ccc(-n2cccn2)cc1)Cc1cn(C)nc1-c1ccccc1F | -63.5
58 | CC(C(O)c1ccc(O)cc1)N1CCC(Cc2ccccc2)CC1.O.O=C(O)C(O)C(O)C(=O)O (centres unmarked) | -37.8
59 | COc1ccc(CNC(=O)C2(CC3CC(c4ccccc4)=NO3)CCN(C(=O)c3cccc(O)c3)CC2)cc1 (centres unmarked) | 8.84
60 | CCOc1ccc(C2NC(=O)c3n[nH]c(C)c32)cc1 (centres unmarked) | 9.09
61 | Cl.O=C(c1ccccc1)c1coc2ccc(O)c(CN3CCOCC3)c12 | -21
62 | O=C(NC(=S)NCc1ccccc1)c1ccc2c(c1)OCO2 | 2.26
63 | CCn1cc(/C=C/C(=O)Nc2c(C)nn(Cc3ccccc3)c2C)cn1 | 6.45
64 | CCN1CCC(n2nccc2NC(=O)c2ccccc2Cl)CC1 | 10.5
65 | CCCCNC(=O)N1CCCN(c2ccc(C#N)cn2)CC1 | -11.6
66 | CCN1/C(=C/c2ccc3cccc(C)c3[n+]2CC)Sc2ccccc21.[I-] | -76.4
67 | CN(C)CCCOC(=O)c1ccc(Cl)cc1Cl.Cl | -7.49
68 | CCOc1ccccc1N(CC(=O)Nc1ccccc1C(=O)NCc1ccco1)S(C)(=O)=O | 2.08
69 | COc1ccc(CCNC(=O)C2CCCN(Cc3nc(-c4cccc(Cl)c4)oc3C)C2)cc1OC (centres unmarked) | -76.7
70 | COc1ccc(C2c3ccc4ccccc4c3Oc3ncn(CCCO)c(=N)c32)cc1 (centres unmarked) | -40.6
71 | Cc1nc(C)c(-c2csc(Nc3ccc(O)c(C(=O)O)c3)n2)s1 | 13.6
72 | Clc1ccc(-c2nnc(NCCN3CCCC3)c3ccccc23)cc1 | -55.1
73 | O=C(CNC(=O)c1ccc(Br)cc1)NCC(=O)OCC(=O)c1ccccc1 | 9.69
74 | O=C1CC2(CCN(C(=O)COc3ccccc3)CC2)Oc2ccccc21 | -21.4
75 | CN(C)/C=C/C(=O)c1ccccc1F | 4.57
76 | Cc1cc(C)nc(/N=C(\N)Nc2ccc(C(C)C)cc2)n1 | -3.29
77 | c1ccc(CC(Nc2ccccn2)c2ccccc2)cc1 (centres unmarked) | -10.6
78 | CCOc1ccc(NC(C)=O)cc1[N+](=O)[O-] | 5.43
79 | CN(/N=C/c1ccc(Cl)cc1)c1ncc(Cl)cc1C(F)(F)F | 14.6
80 | O=C(CN1CCN(Cc2ccccc2)CC1)NC(=O)NC1CCCCC1 | -16.1
